From PubChem
DT40 TDP1 CPT: qHTS for Inhibitors of human tyrosyl-DNA phosphodiesterase 1 (TDP1): qHTS in cells in presence of CPT; chicken DT40 Tdp1-/-;hTDP1 cells + 20 nM CPT, ATP luminescence, 48 h; Potency, µM (highest dose often 46.2 µM), hits mostly inhibitors; 12% of 420,000 active; further: nearly all actives have a fitted effect of over 55% in size
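Chicken DT40 Tdp1-/- cells complemented with human TDP1, 400 cells/well, exposed to compounds plus 20 nM camptothecin for at least 48 h at 37 C; viability read as ATP content by CellTiter-Glo luminescence.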
IL1B secr inh: qHTS for Inhibitors of Inflammasome Signaling: IL-1-beta AlphaLISA Primary Screen; THP-1 LPS/ATP IL-1B secretion, AlphaLISA, 16 h; active compounds read low; activity change, % at 57.5 µM; 4.7% of 360,000 active; AID 743279, 2014; in the data active means activity change below about -50%; inconclusive means mostly about -30% to -49%
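Secreted IL-1B measured by AlphaLISA bead assay after 16 h compound exposure of THP-1 cells; compounds (final up to 57.5 uM) added 1 h before LPS (250 ng/mL) and ATP (1.25 mM) stimulation; lower signal means less secretion.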
TGFb inhibitor: qHTS for Inhibitors of TGF-b; Potency, µM (series often up to 46.1 µM), actives largely listed as inhibitors; HepG2 CAGA-GFP TGF-b/SMAD3 reporter, GFP fluorescence, 18 h; TGF-beta stimulated, 500 pg/mL final; AID 588855, 2011; 1.2% of 410,000 active; further: nearly all actives have a fitted effect of over 65% in size
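Inhibition of TGF-beta-driven CAGA-GFP reporter expression in HEPG2 cells is measured by cellular GFP fluorescence after 18 h stimulation with 500 pg/mL recombinant TGF-beta in 1% FBS medium at 37 degrees C.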
TDP1 cell noCPT: qHTS for Inhibitors of human tyrosyl-DNA phosphodiesterase 1 (TDP1): qHTS in cells in absence of CPT; DT40 Tdp1-/- hTDP1 cells, no CPT, ATP luminescence, 48 h; Potency, µM (top dose mostly 46.2 µM), most hits filed as inhibitors; 15% of 420,000 active; further: nearly all actives have a fitted effect of over 55% in size
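Growth kinetics read by CellTiter-Glo luminescence after ≥48 hr at 37 °C. Cells: DT40 Tdp1-/- stably carrying human TDP1, 400 per well, compound exposure in the absence of CPT (DMSO vehicle).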
HepG2 tox: qHTS for Inhibitors of TGF-b: Cytotox Counterscreen; HepG2 CAGA-GFP viability, ATP luminescence, 18 h; Potency, µM (top dose mostly 46.1 µM), actives largely listed as cytotoxic; 0.76% of 410,000 active; AID 588856, 2011
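HepG2 CAGA-GFP cells (1000/well, DMEM with 1% FBS) received compound, then TGF-beta at 500 pg/mL final, and were incubated 18 hours at 37 degrees C. Viability was read by CellTiter-Glo luminescence. Media-only wells were set as complete cell-killing and DMSO as no toxicity.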
TDP1 inh: qHTS Assay for Inhibitors of Tyrosyl-DNA Phosphodiesterase (TDP1); 0.28% of 350,000 active; recombinant TDP1, AlphaScreen DNA substrate cleavage; Tyrosyl-DNA phosphodiesterase 1 (Homo sapiens), Q9NUW8; Potency, µM (titrated, usually from 130 µM), most hits filed as inhibitors; further: nearly all actives have a fitted effect of over 40% in size
Target sequence (Q9NUW8 whole entry, looked up): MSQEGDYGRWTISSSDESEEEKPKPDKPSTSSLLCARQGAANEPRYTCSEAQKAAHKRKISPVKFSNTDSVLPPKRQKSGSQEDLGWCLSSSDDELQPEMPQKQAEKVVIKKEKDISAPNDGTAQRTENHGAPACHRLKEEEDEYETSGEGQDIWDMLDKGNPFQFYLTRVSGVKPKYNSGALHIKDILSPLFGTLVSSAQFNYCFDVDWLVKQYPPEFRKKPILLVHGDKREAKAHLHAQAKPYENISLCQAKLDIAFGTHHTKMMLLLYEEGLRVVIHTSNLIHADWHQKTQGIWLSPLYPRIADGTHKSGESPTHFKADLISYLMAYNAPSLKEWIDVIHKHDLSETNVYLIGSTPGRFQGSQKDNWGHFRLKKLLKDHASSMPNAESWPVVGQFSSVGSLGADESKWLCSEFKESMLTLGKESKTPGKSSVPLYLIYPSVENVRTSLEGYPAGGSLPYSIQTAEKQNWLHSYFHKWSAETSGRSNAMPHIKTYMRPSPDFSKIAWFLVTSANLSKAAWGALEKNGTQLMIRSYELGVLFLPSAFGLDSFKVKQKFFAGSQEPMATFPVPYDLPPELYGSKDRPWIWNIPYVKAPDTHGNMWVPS
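Signal: AlphaScreen proximity between streptavidin donor and anti-FITC acceptor beads on intact substrate. Reaction: Tdp1 1 nM, substrate 15 nM final, 5 min RT after 15 min compound preincubation.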
Hits are given with their value; - = inactive; ? = inconclusive; . = no result shown; [ ] = another dose, or the depositor's remark. In the library only some 19% were active in any assay of this set; here they are far more common. Unless noted, the call rests on the fitted dose curve; in most records, active means well fitted curve in the direction sought with a large enough effect; inconclusive means small, poorly fitted or top-dose-only effect, or another doubt; inactive means no such curve, though single readings can be large; an effect the other way counts as inactive or inconclusive.

SMILES	DT40 TDP1 CPT	IL1B secr inh	TGFb inhibitor	TDP1 cell noCPT	HepG2 tox	TDP1 inh
O=C(C1CCCN(S(=O)(=O)c2cccc3nsnc23)C1)N1CCCCCC1 (centres undefined)	-	-	-	?	-	-
NCC(=O)NNC(=O)OCC1c2ccccc2-c2ccccc21	-	-	-	-	-	.
COc1ccc(C2=NOC(Cn3c(Cc4ccc(Cl)cc4)nc4c3c(=O)n(C)c(=O)n4C)C2)cc1 (centres undefined)	26µM	-	-	23µM	-	-
O=[N+]([O-])c1cc(Br)c(O)c(C=Nc2ccc(N3CCOCC3)cc2)c1	-	-	-	?	-	-
COc1cccc(/C=N/Nc2nc(-c3cccnc3)nc3ccccc23)c1	16.4µM	-	?	16.4µM	-	.
CCc1ccccc1NC(=O)CSC1=Nc2ccccc2C2=NC(Cc3ccccc3)C(=O)N12 (centres undefined)	16µM	.	-	?	-	-
COc1cccc(NC(=O)CSc2nc3ccc(NC(=O)c4ccco4)cc3s2)c1	13µM	.	?	18.4µM	-	-
Cc1c(CCNC(=O)c2ccco2)sc2nc(-c3ccc(F)cc3)nn12	20.6µM	.	?	23.1µM	-	-
Clc1ccc(-c2nc3c4ccccc4ccn3c2Cc2ccsc2)cc1	10µM	-	.	10µM	.	.
COc1ccc(Cl)cc1NC(=O)CCCN1C(=O)C(c2ccccc2)Oc2cccnc21 (centres undefined)	18µM	.	-	23µM	-	-
Cc1occc1C(=O)N/N=C/c1ccc(N(C)C)cc1	-	-	-	-	-	-
Cc1nnc(N2CCC(C(=O)NCCc3ccccc3)CC2)c2nn(-c3ccccc3)c(C)c12	?	.	-	26µM	-	-
CCN(CC)CCN(Cc1cc2cc3c(cc2[nH]c1=O)OCO3)C(=S)NCC(C)C	-	-	-	-	-	.
COc1ccc(/C(C)=N/NC(=O)c2ccccc2OCc2ccccc2)c(OC)c1	?	-	-	?	-	-
Cc1ccc(C(=O)NCC(=O)NCC(=O)OCC(=O)c2ccc(Br)cc2)cc1	-	-	-	?	-	-
COc1ccc(CN2C(=O)c3cccnc3C2=O)cc1S(=O)(=O)N(C)c1cccc(C)c1	-	-	-	-	-	-
O=C(C1CC1)N1CCN(c2ccnc3cc(Cl)ccc23)CC1	?	-	?	?	-	-
CCOc1ccc(C=NNC(=O)c2ccc(-n3cnnn3)cc2)cc1	-	?	-	-	-	-
CCC(C)NC(=O)Cn1c(=O)n(Cc2ccc(C(=O)NCc3ccc(C)cc3)cc2)c(=O)c2ccccc21 (centres undefined)	10µM	.	-	23µM	-	-[12.3 µM]
CCN(C(=O)c1cc2c(=O)n(CC)c3ccccc3c2s1)c1cccc(C(F)(F)F)c1	9.2µM	.	-	9.2µM	-	-
C[C@@H]1O[C@H](C2CC2)Cc2[nH]c(=S)[nH]c(=O)c21	-	-	.	-	.	.
CN(C)CCNC(=O)c1ccccc1-c1ccccc1	-	-	-	-	-	-
COc1ccc(NC(=O)CCCn2c(=O)c3sccc3n(Cc3ccc(C)cc3)c2=O)cc1	-	-	-	?	-	-
O=C(NC(=S)Nc1ccccn1)c1ccc(-c2ccccc2)cc1	21µM	-	?	18µM	-	-
COc1ccc(Cl)cc1N(CC(=O)N(C)C)S(=O)(=O)c1ccc(C)c([N+](=O)[O-])c1	?	-	-	21µM	-	-
SMILES	DT40 TDP1 CPT	IL1B secr inh	TGFb inhibitor	TDP1 cell noCPT	HepG2 tox	TDP1 inh
CC(C)(C)c1ccc(OCCC(=O)Nc2cccc(S(=O)(=O)N3CCOCC3)c2)cc1	?	-	-	?	-	-
C=CCOC(=O)C(C#N)c1nc2ccccc2nc1N1CCN(Cc2ccc3c(c2)OCO3)CC1 (centres undefined)	?	-52	-	?	-	-
CNc1c(N)n(Cc2ccccc2)c(=O)[nH]c1=O	-	-	-	-	-	-
Cc1ccc2nc(-c3ccccc3O)c(Nc3ccccc3C)n2c1	-	.	-	-	-	-[12.3 µM]
Cc1ccc(C(=O)Nc2cccc(S(=O)(=O)N3CCCCC3)c2)cc1S(=O)(=O)N1CCOCC1	?	-	-	?	-	.
Cc1c(Cc2ccccc2)c(NCCCO)n2c(nc3ccccc32)c1C#N	21µM	-	?	16µM	-	-
CCc1ccc(/C=C\C(=O)N2CCc3ccccc3C2)cc1	-	?	-	-	-	-
N#CC(c1ccccc1O)N1N=C(c2ccccc2)CC1c1ccccc1 (centres undefined)	18.4µM	-	-	10.3µM	-	-
CCOC(=O)c1cccc(NC(=O)C2=C(C)C(=O)OC23CCCCC3)c1	?	.	.	?	-	-
CCOc1ccc(NC(=O)CC(Cc2cc(C)cc(C)c2)C(=O)O)cc1 (centres undefined)	-	-	?	-	-	.
Cc1cc(Cl)cc(Cl)c1CNc1c([N+](=O)[O-])c(=O)oc2ccccc12	?	-	?	16.4µM	-	-
COc1ccc(-n2ccnc(NCc3ccc(Cl)cc3)c2=O)cc1	?	.	?	14.6µM	-	-
Cc1cccn2c(Nc3ccccc3)c(-c3ccc(N4CCOCC4)cc3)nc12	?	.	-	5.8µM	-	-
Cc1ccc(NC(=O)C(=O)NCC(c2cccnc2)N2CCN(C)CC2)cc1C (centres undefined)	-	.	-	-	-	-
